This note sets out measurements from ChEMBL document CHEMBL1157539, “Thousands of chemical starting points for antimalarial lead identification” (Nature, 2010).

Common to all, as to type: functional
Experiment [1] deals with Plasmodium falciparum. As to the kind of experiment: GSK_TCMDC: Inhibition of Plasmodium falciparum 3D7 in whole red blood cells, using parasite LDH activity as an index of growth. Test compounds present at 2uM.
Experiment [2] concerns Plasmodium falciparum. Put plainly: GSK_TCMDC: Inhibition of Plasmodium falciparum Dd2 in whole red blood cells, using parasite LDH activity as an index of growth. Test compounds present at 2uM.
For experiment [3], the system named is HepG2. Put plainly: GSK_TCMDC: Percent inhibition of human HepG2 cell line. Test compounds present at 10uM.

On to `CNc1ccc(CNCc2cccc(-c3ccc(-c4nc5cccc(C)c5[nH]4)cc3)c2)cc1.O=C(O)C(F)(F)F`, for which the Inhibition stood at 100% in experiment [1], 83% in experiment [2] and 26% in experiment [3].

Regarding `CC1(C)N=C(N)N=C(N)N1c1cc(Cl)c(Cl)c(Cl)c1.CCS(=O)(=O)O`, the Inhibition in experiment [1] turned out to be 93%; in experiment [2], 31%; in experiment [3], 68%.

Regarding `CCc1cn2c3c(cc(C(=O)N[C@@H](Cc4cccc(Cl)c4)[C@H](O)CNC4CCOCC4)cc13)N(C)S(=O)(=O)CC2.O=CO`, the Inhibition in experiment [1] came out at 98%; in experiment [2] it was 98%; in experiment [3] it was 2%.

For the compound `CS(=O)(=O)NCCCNCc1cccc(-c2ccc(-c3nc4ccccc4[nH]3)s2)c1.O=C(O)C(F)(F)F`, the Inhibition in experiment [1] stood at 90%; in experiment [2], 0%; in experiment [3], 24%.

Consider `CC(C)NCc1cccc(-c2cccc(NC(=O)c3cccc(C#N)c3)c2)c1.O=C(O)C(F)(F)F`, for which the results for the Inhibition in experiment [1], in experiment [2] and in experiment [3] were 99%, 22% and 12%, respectively.

For `CC1(C)N=C(N)N=C(Nc2ccc(F)c(F)c2)N1.Cl`, the Inhibition came to 91% in experiment [1], 1% in experiment [2] and 59% in experiment [3].

With `CN1CCN(CCCCNc2c3ccccc3nc3ccccc23)CC1`, the Inhibition is on record as 100% in experiment [1], 0% in experiment [2] and 37% in experiment [3].

For `Nc1nc(N)c2c(ccc3c2ccn3Cc2ccc(F)cc2)n1`, the Inhibition in experiment [1] is recorded as 97%; in experiment [2] it was 96%; in experiment [3], 66%.

Consider `COc1cccc(OC)c1C(=O)Nc1cccc(-c2nn3ccccc3c2-c2ccnc(Nc3cccc(F)c3)n2)c1`, for which the Inhibition is recorded as 95% in experiment [1], 38% in experiment [2] and 3% in experiment [3].

`OC(COCc1ccc(-c2ccccc2)cc1)CN1CCCCC1` (configuration not stated): the Inhibition in experiment [1] came out at 99%; in experiment [2] it was 75%; in experiment [3], 13%.

As for `Cc1cccc(CNc2nc(C)cc(N[C@@H](Cc3ccccc3)C(=O)NCc3cccc(F)c3)n2)c1.O=C(O)C(F)(F)F`, the results for the Inhibition in experiment [1], in experiment [2] and in experiment [3] were 100%, 82% and 39%, respectively.

Take `CCCc1cc(C(=O)N[C@@H](Cc2ccccc2)[C@H](O)CNC(C)(C)c2cccc(OC)c2)c(F)c(N2CCCC2=O)c1.O=CO`: the Inhibition in experiment [1] is 98%; in experiment [2], 98%; in experiment [3], 7%.

`COc1ccc(CN2CCC(CNCCc3ccccc3Cl)CC2)cc1.O=C(O)C(F)(F)F`: the Inhibition amounted to 87% in experiment [1], 17% in experiment [2] and 36% in experiment [3].

As for `Br.Cc1ccc(OCCCCON2C(=N)N=C(N)NC2(C)C)cc1C`, the Inhibition in experiment [1] was determined as 94%; in experiment [2] it was 97%; in experiment [3], 61%.

Regarding `N=C(/N=C(/NCCCCCCN/C(=N\C(=N)Nc1ccc(Cl)cc1)N1CCOCC1)N1CCOCC1)Nc1ccc(Cl)cc1`, the values for the Inhibition in experiment [1], in experiment [2] and in experiment [3] were 93%, 91% and 0%, respectively.

Consider `CC(C)(C)NC(=O)COC(=O)c1c2c(nc3ccccc13)C(=Cc1ccc3c(c1)OCO3)CCC2`, for which the Inhibition in experiment [1] is 90%; in experiment [2] it was 82%; in experiment [3], 7%.

Take `Cc1ccc2[nH]c(C3CCCNC3)c(-c3ccncc3)c2c1` (configuration not stated): the values for the Inhibition in experiment [1], in experiment [2] and in experiment [3] were 100%, 22% and 10%, respectively.

For the compound `OCc1ccc(-c2cncc(Nc3cccc(Cl)c3)c2)cc1`, the figures for the Inhibition in experiment [1], in experiment [2] and in experiment [3] were 95%, 100% and 4%, respectively.

For `COc1cccc(C(=O)NC(c2ccccc2OC)c2cc(Cl)c3cccnc3c2O)c1` (configuration not stated), the Inhibition in experiment [1] came to 91%; in experiment [2] it was 36%; in experiment [3] it was 58%.

As to `O=C(Nc1ccccc1)N1CCC(CN2CCOC(c3ccccc3)(c3ccccc3)C2)CC1`, the Inhibition came out at 96% in experiment [1], 98% in experiment [2] and 10% in experiment [3].

With `Fc1ccc2[nH]c(-c3cccc(-c4ccc(CNCCN5CCNCC5)cc4)c3)nc2c1.O=C(O)C(F)(F)F`, the Inhibition is reported as 90% in experiment [1], 0% in experiment [2] and 9% in experiment [3].

Consider `CCOc1ccccc1C1C(C(=O)C(C)(C)C)N2c3ccc(Br)cc3C=CC2C12C(=O)c1ccccc1C2=O` (configuration not stated), for which the figures for the Inhibition in experiment [1], in experiment [2] and in experiment [3] were 95%, 94% and 17%, respectively.

Take `Cc1c(Cl)cccc1S(=O)(=O)Nc1cccc(CCN2CCC(N3CCCCC3)CC2)c1`: the Inhibition in experiment [1] is on record as 100%; in experiment [2] it was 82%; in experiment [3], 38%.

As to `CCOc1ccc2nc3cc(NC(=O)c4ccco4)ccc3c(N)c2c1`, the Inhibition in experiment [1] worked out at 100%; in experiment [2], 56%; in experiment [3], 36%.

For the compound `CCc1nc2ccc(C(=O)OC)nc2n1Cc1ccc2oc(-c3ccccc3N)c(Br)c2c1`, the figures for the Inhibition in experiment [1], in experiment [2] and in experiment [3] were 93%, 75% and 8%, respectively.

As for `Cc1cccc2nc(-c3cccc(-c4cccc(CNCCc5cccn5C)c4)c3)[nH]c12.O=C(O)C(F)(F)F`, the Inhibition in experiment [1] is 91%; in experiment [2], 49%; in experiment [3], 4%.

On to `Br.N=C(N)c1ccc(C(=O)Nc2cccc(C(=N)N)c2)cc1`, for which the Inhibition amounted to 88% in experiment [1], 82% in experiment [2] and 13% in experiment [3].

In the case of `Br.O=C(CNc1ccncc1)c1c[nH]c2ccccc12`, the Inhibition is listed as 90% in experiment [1], 62% in experiment [2] and 31% in experiment [3].

Regarding `O=C(CCCCCNC(=O)c1ccc(O)c(-c2ccc(Cl)c(Cl)c2)c1)NC1CCCCCC1`, the Inhibition was 92% in experiment [1], 3% in experiment [2] and 0% in experiment [3].
